Assay results: PubChem BioAssay (NCI)
The panel holds about 79,000 compounds, 15% with a hit somewhere; the sample as a whole holds those more often. The source made the active and inactive calls. No stated cut-off is given here; in the data, active means growth inhibition above about 70%; inactive means the rest.

Columns and labels:
[1] = NCI Yeast Anticancer Drug Screen. Data for the wt2 strain (AID 169);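 further: 0% = growth of vehicle-treated yeast cultures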; details: S. cerevisiae wt2 strain growth inhibition, active compounds read high
Method in brief: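 Against vehicle-treated controls, the growth of yeast exposed to each compound was compared, and the inhibition was recorded.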

[2] = NCI Yeast Anticancer Drug Screen. Data for the mlh1 strain (AID 171);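 further: 0% = growth of vehicle-treated control cultures of the same strain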; details: S. cerevisiae mlh1 strain growth inhibition, active compounds read high
Method in brief: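 Measured: yeast growth. Reference: vehicle-treated controls. Organism: strain with a defined alteration affecting DNA damage repair or cell cycle control, treated with compound.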

[3] = NCI Yeast Anticancer Drug Screen. Data for the sgs1 strain (AID 173);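 further: 0% = growth of vehicle-only control cultures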; details: S. cerevisiae sgs1 mutant, active compounds read high
Method in brief: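 Each compound was added to cultures of the altered yeast strain. Growth was recorded, and inhibition was derived by comparison with vehicle controls.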

[4] = NCI Yeast Anticancer Drug Screen. Data for the mlh1 rad18 strain (AID 175); details: S. cerevisiae mlh1 rad18 strain growth inhibition, active compounds read high
Method in brief: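 Genetically defined yeast (DNA repair-deficient) exposed to compounds; growth inhibition determined relative to vehicle.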

[5] = NCI Yeast Anticancer Drug Screen. Data for the rad18 strain (AID 177); details: S. cerevisiae rad18 mutant growth inhibition, active compounds read high
Method in brief: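 Vehicle-treated cultures served as the baseline for scoring compound-induced growth inhibition in DNA-repair-mutant yeast.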

[6] = NCI Yeast Anticancer Drug Screen. Data for the rad52 strain (AID 147);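 further: 0% = growth of vehicle-treated control cultures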; details: S. cerevisiae rad52 mutant growth inhibition, active compounds read high
Method in brief: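 The repair-mutant yeast strain was incubated with compounds, then growth was read and inhibition derived relative to vehicle.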

[7] = NCI Yeast Anticancer Drug Screen. Data for the wt1 strain (AID 149);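 further: 0% = growth of vehicle-treated wt1 cultures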; details: S. cerevisiae wt1 strain (SPY 50644) growth inhibition, active compounds read high
Method in brief: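 wt1 yeast, compound-treated; % growth inhibition vs vehicle control.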

[8] = NCI Yeast Anticancer Drug Screen. Data for the rad50EPP+ strain (AID 151);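 further: 0% = growth of vehicle-treated control cultures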; details: S. cerevisiae rad50 mutant strain, active compounds read high
Method in brief: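 Vehicle-normalised growth inhibition; rad50EPP+ yeast strain, altered in DNA damage repair, compound-treated.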

[9] = NCI Yeast Anticancer Drug Screen. Data for the mgt1 strain (AID 153); details: S. cerevisiae mgt1 mutant growth inhibition, active compounds read high
Method in brief: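 Vehicle-normalized growth inhibition is determined in mgt1 yeast, a strain selected for a defined alteration in DNA repair or cell cycle control.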

[10] = NCI Yeast Anticancer Drug Screen. Data for the rad50 strain (AID 155);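 further: 0% = growth of vehicle-only cultures of the same strain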; details: S. cerevisiae rad50 strain growth inhibition, active compounds read high
Method in brief: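 Genetically altered yeast (DNA repair pathway); compound treatment; growth inhibition vs vehicle ctrl.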

[11] = NCI Yeast Anticancer Drug Screen. Data for the mec2-1 strain (AID 157); details: S. cerevisiae mec2-1 strain, active compounds read high
Method in brief: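 Mutant yeast (mec2-1) grown with compound; growth inhibition relative to vehicle control reported.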

[12] = NCI Yeast Anticancer Drug Screen. Data for the rad14 strain (AID 159);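 further: 0% = growth of vehicle-treated control cultures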; details: S. cerevisiae rad14 strain growth inhibition, active compounds read high
Method in brief: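 Test compounds were applied to a repair-deficient yeast strain. Its growth was then compared with that of cultures given vehicle alone, and inhibition was expressed relative to those controls.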

[13] = NCI Yeast Anticancer Drug Screen. Data for the sgs1 mgt1 strain (AID 161);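 further: 0% = growth of cultures given vehicle only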; details: S. cerevisiae sgs1 mgt1 strain, active compounds read high
Method in brief: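 Growth of a repair-deficient yeast mutant was monitored after compound treatment and expressed as inhibition relative to vehicle-treated cultures.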

[14] = NCI Yeast Anticancer Drug Screen. Data for the CLN2oe strain (AID 163);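 further: 0% = growth of vehicle-only control cultures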; details: S. cerevisiae CLN2oe strain, active compounds read high
Method in brief: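 Compounds are applied to yeast harbouring a defined cell-cycle control change; reduced growth compared with vehicle-treated controls gives the value.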

[15] = NCI Yeast Anticancer Drug Screen. Data for the cln2 rad14 strain (AID 165);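 further: 0% = growth equal to vehicle treated cultures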; details: S. cerevisiae cln2 rad14 strain, active compounds read high
Method in brief: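 Readout is yeast growth inhibition versus vehicle-treated controls, using a strain with cln2 and rad14 alterations exposed to compound.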

[16] = NCI Yeast Anticancer Drug Screen. Data for the bub3 strain (AID 167); details: S. cerevisiae bub3 mutant strain, active compounds read high
Method in brief: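 Yeast carrying a defined mutation is treated with each compound, and growth is compared with that of vehicle-exposed cells to give inhibition.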

[17] = at 5.0 µM (retest, dose inferred, filed as 0.5)
[18] = at 50.0 µM (retest, dose inferred, filed as 5.0)

Measured: growth inhibition

CN(CC(=O)O)c1ccc(/C=C/c2ccnc3ccccc23)cc1
active: [4]; [18] 88% | [5]; at 33.0 µM 78% | [5]; at 100.0 µM 91%
inactive: [1]; at 1.2 µM -4% | [1]; at 3.7 µM -4% | [1]; at 11.0 µM -5% | [1]; at 33.0 µM -3% | [1]; at 100.0 µM 37% | [2]; at 1.2 µM -1% | [2]; at 3.7 µM 2% | [2]; at 11.0 µM 3% | [2]; at 33.0 µM 7% | [2]; at 100.0 µM 41% | [3]; at 1.2 µM -2% | [3]; at 3.7 µM 0% | [3]; at 11.0 µM 4% | [3]; at 33.0 µM 22% | [3]; at 100.0 µM 65% | [4]; [17] 30% | [4]; at 50.0 µM 50.4% | [5]; at 1.2 µM 1% | [5]; at 3.7 µM 5% | [5]; at 11.0 µM 10%

COc1ccc2c(c1)[nH]c1c(/C=C/c3ccccc3)nccc12
inactive: [6]; at 1.2 µM 9% | [6]; at 3.7 µM -8% | [6]; at 11.0 µM -2% | [6]; at 33.0 µM 50% | [7]; at 1.2 µM -34% | [7]; at 3.7 µM -32% | [7]; at 11.0 µM -18% | [7]; at 33.0 µM 41% | [8]; at 1.2 µM 0% | [8]; at 3.7 µM 7% | [8]; at 11.0 µM 13% | [8]; at 33.0 µM 46% | [9]; at 1.2 µM 9% | [9]; at 3.7 µM 3% | [9]; at 11.0 µM 18% | [10]; at 1.2 µM 31% | [10]; at 3.7 µM 29% | [10]; [17] 44% | [10]; at 11.0 µM 23% | [11]; at 1.2 µM -9% | [11]; at 3.7 µM -6% | [11]; [17] 42% | [11]; at 11.0 µM 1% | [12]; at 1.2 µM -29% | [12]; at 3.7 µM -25% | [12]; at 11.0 µM -22% | [13]; [17] -28% | [14]; at 1.2 µM -15% | [14]; at 3.7 µM -23% | [14]; at 11.0 µM -38% | [14]; at 33.0 µM 63% | [15]; [17] 40% | [16]; at 1.2 µM 12% | [16]; at 3.7 µM 19% | [16]; [17] -24% | [16]; at 11.0 µM 27% | [16]; at 33.0 µM 48% | [1]; at 1.2 µM -36% | [1]; at 3.7 µM -29% | [1]; at 11.0 µM -30% | [1]; at 33.0 µM 68% | [2]; at 1.2 µM -42% | [2]; at 3.7 µM -36% | [2]; at 11.0 µM -35% | [2]; at 33.0 µM 68% | [3]; at 1.2 µM 2% | [3]; at 3.7 µM -7% | [3]; at 11.0 µM -3% | [4]; [17] 29% | [5]; at 1.2 µM 11% | [5]; at 3.7 µM 0% | [5]; at 11.0 µM 6% | [5]; at 33.0 µM 67%
active: [6]; at 100.0 µM 97% | [7]; at 100.0 µM 97% | [8]; at 100.0 µM 78% | [9]; at 33.0 µM 94% | [9]; at 100.0 µM 98% | [10]; at 33.0 µM 78% | [10]; [18] 93% | [10]; at 50.0 µM 89.5% | [10]; at 100.0 µM 96% | [11]; at 33.0 µM 75% | [11]; [18] 93% | [11]; at 50.0 µM 92.1% | [11]; at 100.0 µM 98% | [12]; at 33.0 µM 71% | [12]; at 100.0 µM 97% | [13]; [18] 80% | [13]; at 50.0 µM 92.5% | [14]; at 100.0 µM 98% | [15]; [18] 74% | [15]; at 50.0 µM 70.7% | [16]; [18] 82% | [16]; at 50.0 µM 87.8% | [16]; at 100.0 µM 98% | [1]; at 100.0 µM 97% | [2]; at 100.0 µM 96% | [3]; at 33.0 µM 78% | [3]; at 100.0 µM 97% | [4]; [18] 95% | [4]; at 50.0 µM 89.5% | [5]; at 100.0 µM 97%

Nc1ccc2c(=S)c3ccccc3[nH]c2c1
inactive: [6]; at 1.2 µM 8% | [6]; at 3.7 µM 12% | [6]; at 11.0 µM 12% | [6]; at 33.0 µM 32% | [7]; at 1.2 µM 9% | [7]; at 3.7 µM 30% | [7]; at 11.0 µM 22% | [7]; at 33.0 µM 44% | [7]; at 100.0 µM 48% | [8]; at 1.2 µM 0% | [8]; at 3.7 µM 6% | [8]; at 11.0 µM 12% | [8]; at 33.0 µM 23% | [9]; at 1.2 µM -3% | [9]; at 3.7 µM 1% | [9]; at 11.0 µM 0% | [9]; at 33.0 µM 16% | [9]; at 100.0 µM 51% | [10]; at 1.2 µM 18% | [10]; at 3.7 µM 1% | [10]; [17] 15% | [10]; at 11.0 µM 8% | [10]; at 33.0 µM 22% | [10]; [18] 50% | [10]; at 50.0 µM 29.4% | [10]; at 100.0 µM 48% | [11]; at 1.2 µM 9% | [11]; at 3.7 µM -3% | [11]; [17] 14% | [11]; at 11.0 µM -3% | [11]; at 33.0 µM 26% | [11]; [18] 40% | [11]; at 50.0 µM 28.9% | [11]; at 100.0 µM 35% | [12]; at 1.2 µM 4% | [12]; at 3.7 µM 7% | [12]; at 11.0 µM 2% | [12]; at 33.0 µM 12% | [12]; at 100.0 µM 42% | [13]; [17] 29% | [14]; at 1.2 µM 16% | [14]; at 3.7 µM 4% | [14]; at 11.0 µM 13% | [14]; at 33.0 µM 19% | [14]; at 100.0 µM 51% | [15]; [17] 26% | [15]; [18] 62% | [15]; at 50.0 µM 28.3% | [16]; at 1.2 µM -19% | [16]; at 3.7 µM -16% | [16]; [17] 9% | [16]; at 11.0 µM -16% | [16]; at 33.0 µM -9% | [16]; at 50.0 µM 47.5% | [16]; at 100.0 µM 35% | [1]; at 1.2 µM -7% | [1]; at 3.7 µM -1% | [1]; at 11.0 µM 1% | [1]; at 33.0 µM 49% | [2]; at 1.2 µM -2% | [2]; at 3.7 µM 9% | [2]; at 11.0 µM -2% | [2]; at 33.0 µM 27% | [2]; at 100.0 µM 61% | [3]; at 1.2 µM 17% | [3]; at 3.7 µM 18% | [3]; at 11.0 µM 20% | [3]; at 33.0 µM 24% | [3]; at 100.0 µM 59% | [4]; [17] 6% | [4]; [18] 64% | [5]; at 1.2 µM 2% | [5]; at 3.7 µM -2% | [5]; at 11.0 µM -8% | [5]; at 33.0 µM 4% | [5]; at 100.0 µM 67%
active: [6]; at 100.0 µM 71% | [8]; at 100.0 µM 74% | [13]; [18] 83% | [13]; at 50.0 µM 80.5% | [16]; [18] 82% | [1]; at 100.0 µM 83%
